# Assay results published in paper PMC12864922, “TDP-43 directly inhibits mRNA accumulation in neurites through modulation of mRNA stability”.
# Over roughly 9,900 sequences, “r (bound/input frequency ratio)” has its median near 0.7; the highest 2% begin near 6.5. Many of the other results were omitted from the sample, so the highest values are more common in it than they were.
# B1: ENSMUSG00000090935.743|Synj2bp (ssRNA)
# RNA: GGGAGUUCUACAGUCCGACGAUCGCUUCGAUAUCCGCAUGCUAAAUACUCCUGGGUAAAAUUUGUAUUAGAAUGGAAAAAAAAAUGAGGGUCAGAAAGGUGAGCUAACUUCAAGUUAGAUACUCCCCUCUAUUUUGGUCUCAAAUUUGUUUUAGUGUGUCCACAACAUGAAAACAUACAAAAACUAUAUUUUAAAAAUCAGUUUACUUUCAUCUUUUCUCUUUAGGCUUUCAAUAAAGACCAGAAGGACUGAUAGACAGCUAGAGAGGAUCGUGUAGGCAUCCAGAUUAGAAUGGAAGAAUCCCUCUUGCGGUCGCACUAGUGUGGAAUUCUCGGGUGUCAAGG
# B2: ENSMUSG00000022095.31|Fam160b2|161:165 (ssRNA)
# RNA: GGGAGUUCUACAGUCCGACGAUCGCUUCGAUAUCCGCAUGCUACUCUGUCCUCCAUGCCGGGGACUUCAGCUGCAGGACACCUCACCUGUUGACCCCACGAGCUGAGGUUUCAAGGAGGUGCUGGCUCCUAAGGCAGUGGUAUUCUUGGAGCCUUUUAGAGGAGCUAGAGGAUGGCCAGUGAGCGCCUAGAUGCUGCCCUGCAACACAUGCGUGACUAUCUCUGCUAUAUUGUGACCAGGGCCACAACAUGAGACAACUCCAGGGGCCAGGGAGAUGAACUGCUGUCUUUGAGGCUGGCUAAACUCUUGCGGUCGCACUAGUGUGGAAUUCUCGGGUGUCAAGG
# B3: ENSMUSG00000042529.39|Kcnj12 (ssRNA)
# RNA: GGGAGUUCUACAGUCCGACGAUCGCUUCGAUAUCCGCAUGCUAGUUUUUUCGCAGUAGCUUGGGAAAGUUGGCGGGAGCGUGGAUGGCCAAAAUGACUGGCUCACGGCCUCGGAGGCUGAUGUAUACCCAUGGGCAAGGAGGUGACUUCUUGGGGUAGGGUUGCUCAGGAGUUAGGGACUCUGCUGGAGGCCUUAGGUGCAGGUCCCAGCCCCGGUGGGAGGAGGCUGUGUAUGUACACUUCAUUGGUUUUUAACUUGGGCAAGACUGUUUACAAACAAAAACAAACAAACAAACAAUCAAAACUCUUGCGGUCGCACUAGUGUGGAAUUCUCGGGUGUCAAGG
# B4: ENSMUSG00000061578.1488|Ksr2 (ssRNA)
# RNA: GGGAGUUCUACAGUCCGACGAUCGCUUCGAUAUCCGCAUGCUAAAUGAAUAUGUGGGUAGAAGGGUGAGUGGGUGGAUGAAUGGAUGGAUAGGUUGGUAGGUUAAUGUAUUCGUGGAUGGGUGAAUGGAUGGAUGGAUAGAUAGAUGGGAAGGUGGAUGGACAGAUGGAUGGAUGGAUAGAUAGAUGGACAGGUGGUUGGUGGAUAAAUGAGUGAAUGAUUAUGUUGAUAGAUAUGUGGGUAGGCUGAAUGGGUGAAUGGAUAGAUCGAUGACUGGAUGGAGGGUGGGUGACUGUAUAGGCAGCUCUUGCGGUCGCACUAGUGUGGAAUUCUCGGGUGUCAAGG
# B5: ENSMUSG00000061578.1492|Ksr2 (ssRNA)
# RNA: GGGAGUUCUACAGUCCGACGAUCGCUUCGAUAUCCGCAUGCUAAGUGGGUGGAUGAAUGGAUGGAUAGGUUGGUAGGUUAAUGUAUUCGUGGAUGGGUGAAUGGAUGGAUGGAUAGAUAGAUGGGAAGGUGGAUGGACAGAUGGAUGGAUGGAUAGAUAGAUGGACAGGUGGUUGGUGGAUAAAUGAGUGAAUGAUUAUGUUGAUAGAUAUGUGGGUAGGCUGAAUGGGUGAAUGGAUAGAUCGAUGACUGGAUGGAGGGUGGGUGACUGUAUAGGCAGGUGGGUAGGUAGCUGGAUGGGUGGCUCUUGCGGUCGCACUAGUGUGGAAUUCUCGGGUGUCAAGG
# B6: ENSMUSG00000061578.1494|Ksr2 (ssRNA)
# RNA: GGGAGUUCUACAGUCCGACGAUCGCUUCGAUAUCCGCAUGCUAAAUGGAUGGAUAGGUUGGUAGGUUAAUGUAUUCGUGGAUGGGUGAAUGGAUGGAUGGAUAGAUAGAUGGGAAGGUGGAUGGACAGAUGGAUGGAUGGAUAGAUAGAUGGACAGGUGGUUGGUGGAUAAAUGAGUGAAUGAUUAUGUUGAUAGAUAUGUGGGUAGGCUGAAUGGGUGAAUGGAUAGAUCGAUGACUGGAUGGAGGGUGGGUGACUGUAUAGGCAGGUGGGUAGGUAGCUGGAUGGGUGGGCGUAUAGAAAGCUCUUGCGGUCGCACUAGUGUGGAAUUCUCGGGUGUCAAGG
# B7: ENSMUSG00000061578.1490|Ksr2 (ssRNA)
# RNA: GGGAGUUCUACAGUCCGACGAUCGCUUCGAUAUCCGCAUGCUAGGUAGAAGGGUGAGUGGGUGGAUGAAUGGAUGGAUAGGUUGGUAGGUUAAUGUAUUCGUGGAUGGGUGAAUGGAUGGAUGGAUAGAUAGAUGGGAAGGUGGAUGGACAGAUGGAUGGAUGGAUAGAUAGAUGGACAGGUGGUUGGUGGAUAAAUGAGUGAAUGAUUAUGUUGAUAGAUAUGUGGGUAGGCUGAAUGGGUGAAUGGAUAGAUCGAUGACUGGAUGGAGGGUGGGUGACUGUAUAGGCAGGUGGGUAGGUAGCUCUUGCGGUCGCACUAGUGUGGAAUUCUCGGGUGUCAAGG
# B8: ENSMUSG00000061578.1489|Ksr2 (ssRNA)
# RNA: GGGAGUUCUACAGUCCGACGAUCGCUUCGAUAUCCGCAUGCUAUAUGUGGGUAGAAGGGUGAGUGGGUGGAUGAAUGGAUGGAUAGGUUGGUAGGUUAAUGUAUUCGUGGAUGGGUGAAUGGAUGGAUGGAUAGAUAGAUGGGAAGGUGGAUGGACAGAUGGAUGGAUGGAUAGAUAGAUGGACAGGUGGUUGGUGGAUAAAUGAGUGAAUGAUUAUGUUGAUAGAUAUGUGGGUAGGCUGAAUGGGUGAAUGGAUAGAUCGAUGACUGGAUGGAGGGUGGGUGACUGUAUAGGCAGGUGGGUCUCUUGCGGUCGCACUAGUGUGGAAUUCUCGGGUGUCAAGG
# B9: ENSMUSG00000061578.1493|Ksr2 (ssRNA)
# RNA: GGGAGUUCUACAGUCCGACGAUCGCUUCGAUAUCCGCAUGCUAUGGAUGAAUGGAUGGAUAGGUUGGUAGGUUAAUGUAUUCGUGGAUGGGUGAAUGGAUGGAUGGAUAGAUAGAUGGGAAGGUGGAUGGACAGAUGGAUGGAUGGAUAGAUAGAUGGACAGGUGGUUGGUGGAUAAAUGAGUGAAUGAUUAUGUUGAUAGAUAUGUGGGUAGGCUGAAUGGGUGAAUGGAUAGAUCGAUGACUGGAUGGAGGGUGGGUGACUGUAUAGGCAGGUGGGUAGGUAGCUGGAUGGGUGGGCGUAUCUCUUGCGGUCGCACUAGUGUGGAAUUCUCGGGUGUCAAGG
# Target: TDP-43 (Homo sapiens, UniProt Q13148 1-414)
# Sequence (Q13148 whole entry): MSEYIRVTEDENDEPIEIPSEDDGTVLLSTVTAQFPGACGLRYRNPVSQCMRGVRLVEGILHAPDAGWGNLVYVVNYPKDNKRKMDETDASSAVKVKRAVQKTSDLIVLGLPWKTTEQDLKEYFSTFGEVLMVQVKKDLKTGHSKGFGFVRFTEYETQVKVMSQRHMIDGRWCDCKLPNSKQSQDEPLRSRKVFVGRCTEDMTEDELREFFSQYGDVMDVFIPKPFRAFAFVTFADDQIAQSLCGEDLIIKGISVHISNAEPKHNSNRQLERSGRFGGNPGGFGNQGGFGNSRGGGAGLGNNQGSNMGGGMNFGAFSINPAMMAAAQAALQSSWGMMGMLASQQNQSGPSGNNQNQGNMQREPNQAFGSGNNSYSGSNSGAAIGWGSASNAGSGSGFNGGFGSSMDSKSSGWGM
# Assay: RNA Bind-n-Seq with designed 260-mer pool; 25 mM Tris-HCl, 150 mM KCl, 3 mM MgCl2, BSA (printed 500 mg/mL), 20 units/mL SUPERase IN; pH not stated; 500 nM RNA pool, 1 h, 4 C; TDP-43 5, 50, 500 nM; high values mean tight binding
# Conditions: protein: recombinant; tags: SBP (GST cleaved off with PreScission; pGEX-GST-SBP)
# In short: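 The incubation lasted 1 h at 4 °C and used 500 nM of an in vitro-transcribed 260-nt 3′ UTR oligo pool with recombinant SBP-tagged TDP-43 at 5, 50 or 500 nM immobilized on streptavidin beads. It took place in 25 mM Tris-HCl, 150 mM KCl, 3 mM MgCl2, BSA and SUPERase IN. Bound RNA was washed, eluted with biotin, converted to cDNA, PCR-amplified and sequenced to give R, each oligo's normalized abundance in the bound sample divided by that in input. Two independent protein batches provided the duplicates.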
row,Binder,binding signal
1,B1,0.123 R (bound/input frequency ratio)
2,B2,0.326 R (bound/input frequency ratio)
3,B3,1.88 R (bound/input frequency ratio)
4,B4,5.5 R (bound/input frequency ratio)
5,B5,7.07 R (bound/input frequency ratio)
6,B6,5.89 R (bound/input frequency ratio)
7,B7,11.2 R (bound/input frequency ratio)
8,B8,5.83 R (bound/input frequency ratio)
9,B9,4.33 R (bound/input frequency ratio)
